Data: PubChem BioAssay (NCATS)
Inconclusive results are not listed. Values without a mark were called inactive. Activity calls are given as the source filed them. Calls come from the whole dose curve.

Assay: qHTS for inhibitors of Rabies Virus screened against the NCATS CANVASS Library (AID 1347402); note: 0% is about no effect
Conditions: Rabies virus infection cell assay; series mostly up to 45.9 µM; activity change, negative = inhibition: at the top concentration

Row | SMILES | activity change, negative = inhibition | outcome
1 | CS/C=C/C(N)=O | -10.9% | 
2 | O=C(O)CC1OC(=O)c2c(O)cccc21 (stereo not given) | 3.89% | 
3 | C=C1C[C@@]23C=CC(=O)[C@@](C)(CCCC(C)C(=O)O)[C@@H]2C[C@@H]1CC3 (stereo not given in full) | -9.66% | 
4 | COc1ccc([C@@H]2CC(=O)c3c(cc(O)c(C/C=C(\C)CCC=C(C)C)c3O)O2)cc1 | -26.8% [at 9.14 µM] | 
5 | C=C(C)[C@@H]1CC[C@]2(C)CC[C@]3(C)[C@H](CC[C@@H]4[C@@]5(C)CC[C@H](O)C(C)(C)[C@@H]5CC[C@]43C)[C@@H]12 |  | inactive
6 | COC(=O)[C@@]1(C)CCC[C@]2(C)c3cc(OC)ccc3CC[C@@H]12 | -0.556% | 
7 | CCCCCCC[C@@H](C/C=C/CCC(=O)NCCc1c[nH]c2ccccc12)OC | -30.3% | 
8 | O=C1c2c(O)cc(O)cc2O[C@@H](c2ccc(O)cc2)[C@@H]1c1c(O)cc(O)c2c(=O)cc(-c3ccc(O)c(O)c3)oc12 | 4.05% | 
9 | C=C1[C@H]2CC[C@@]3(C=CC(=O)[C@@](C)(CCC(=O)Nc4c(O)ccc(C(=O)O)c4O)C3C2)[C@H]1O (stereo not given in full) | -7.81% | 
10 | CC(C)=CCC[C@]12c3cc4c(cc3CC[C@@]1(C)[C@H](C)CC[C@@H]2O)[nH]c1ccccc14 | -2.51% | 
